Screening results from PubChem BioAssay.
Shown are actives, neighbours in structure and some others; about 4.1% of the full set was active somewhere.
ssDAF-12 act = S. stercoralis DAF-12 nuclear receptor activators, primary screen, cell-based, luminescence, HEK293, GRIP1 co-expression, lit1-tk-luc. Nuclear hormone receptor DAF-12 (Strongyloides stercoralis). HEK293 ssDAF-12/GRIP1 lit1-tk-luc reporter; % of 3 µM dafachronic acid response. activation, % at 6.8 µM. 370,000 tested, 1% active;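 active means activation above the mean over all tested compounds plus 3 SD, cut at about 0.9% in these data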;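 further: 0% = DMSO-only wells and 100% = 3 µM delta7-dafachronic acid wells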
DAX1 inh-1 = DAX1 (NR0B1) inhibitors on StAR promoter, primary screen, cell-based, luminescence, SF-1 (NR5A1), full-length DAX-1; HEK293T StAR-luciferase reporter, SF-1/DAX-1 repression relief; inhibition, % at 6.8 µM; 370,000 tested, 1.1% active; AID 652010, 2013;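 active means inhibition above the mean over all tested compounds plus 3 SD, cut at about 3.6% in these data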;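 further: 0% = DAX-1 cells with DMSO and 100% = cells lacking DAX-1 with DMSO; higher inhibition means more luminescence from relief of DAX-1 repression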
hgDAF12 agonist = H. glycines DAF-12 receptor agonists, primary screen, cell-based, luminescence, HEK293, GAL4 fusion, UAS-luciferase | Nuclear hormone receptor DAF-12 (Heterodera glycines), GAL4 fusion | HEK293 GAL4-hgDAF12 UAS-luciferase reporter, agonist luminescence; normalized to butyrate control | activation, % at 6.8 µM | 370,000 tested, 1.8% active;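 active means activation above a cutoff set at the mean of all screened compounds plus 3 SD, cut at about 10% in these data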;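 further: 0% = DMSO wells and 100% = sodium butyrate wells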
hcDAF-12 act = H. contortus DAF-12 nuclear receptor activators, primary screen, cell-based, luminescence, HEK293, lit1-tk-luc reporter | AID 652067, 2013 | activation, % at 6.8 µM | HEK293 hcDAF-12 lit1-tk-luc reporter; 0% DMSO, 100% Δ7-dafachronic acid | 370,000 tested, 1.4% active;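 active means activation above the mean of all tested compounds plus 3 SD, cut at about 5.5% in these data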;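 further: 100% = response to 3 µM Δ7-dafachronic acid high control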
DAX1 inh-2 = DAX1 (NR0B1) inhibitors, primary screen, cell-based, HEK293, Gal4-DAX1, luciferase luminescence; 340,000 tested, 0.99% active; AID 504766, 2011; HEK293 Gal4-DAX1 luciferase reporter; Nuclear receptor subfamily 0 group B member 1 (Homo sapiens), P51843; inhibition, % at 6.75 µM;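 active means inhibition above the mean over all tested compounds plus 3 SD, cut at about 4.2% in these data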;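 further: 0% = DAX1-transfected cells with DMSO and 100% = empty-vector control cells with DMSO; inhibition shows as a rise in luminescence from relieved DAX1 repression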
Target sequence (P51843 207-470 limits assumed): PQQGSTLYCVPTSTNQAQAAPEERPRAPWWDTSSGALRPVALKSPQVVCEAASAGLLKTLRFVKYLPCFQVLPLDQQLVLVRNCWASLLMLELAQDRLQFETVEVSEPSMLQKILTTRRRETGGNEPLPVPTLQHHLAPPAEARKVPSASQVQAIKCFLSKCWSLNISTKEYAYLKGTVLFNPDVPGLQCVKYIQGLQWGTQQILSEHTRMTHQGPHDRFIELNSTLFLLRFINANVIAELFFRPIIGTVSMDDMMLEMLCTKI
DAX1 conf = DAX1 (NR0B1) inhibitors relieving SF-1 repression, confirmation, cell-based, luminescence, HEK293T, full-length DAX-1, SF-1 activated StAR promoter; inhibition, % at 6.8 µM; 2,400 tested, 87% active; HEK293T StAR-promoter luciferase reporter, SF-1/DAX-1 repression; shares compounds with DAX1 inh-1; AID 652134, 2013;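 active means inhibition above the average of every tested compound plus 3 SD, cut at about 3.8% in these data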;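 further: 0% = DAX-1 cells with DMSO and 100% = no DAX-1 control cells with DMSO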
Target sequence (P51843 whole entry, looked up): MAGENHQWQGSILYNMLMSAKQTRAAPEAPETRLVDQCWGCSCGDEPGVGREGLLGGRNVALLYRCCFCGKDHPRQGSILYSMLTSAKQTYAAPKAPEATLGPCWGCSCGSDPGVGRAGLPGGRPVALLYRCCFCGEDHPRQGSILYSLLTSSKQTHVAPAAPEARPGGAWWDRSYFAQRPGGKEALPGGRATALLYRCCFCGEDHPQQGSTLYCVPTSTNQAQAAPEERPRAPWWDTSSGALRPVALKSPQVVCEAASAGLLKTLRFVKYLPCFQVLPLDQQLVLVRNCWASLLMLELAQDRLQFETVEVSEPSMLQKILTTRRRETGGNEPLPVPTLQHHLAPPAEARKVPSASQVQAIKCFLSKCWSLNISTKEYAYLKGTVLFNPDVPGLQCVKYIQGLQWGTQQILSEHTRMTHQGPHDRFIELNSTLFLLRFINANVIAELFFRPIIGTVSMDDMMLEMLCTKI
SF1 mutant ctr = StAR reporter signal changes without DAX1, counter-screen for DAX1 inhibitor project, cell-based, luminescence, AF-2 mutant SF-1, transactivation; shares compounds with DAX1 inh-1; inhibition, % at 6.8 µM; HEK293 StAR-luciferase, SF-1 AF2 mutant; 2,400 tested, 78% active; AID 652136, 2013;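 active means inhibition above the mean of all tested compounds plus 3 SD, cut at about 3% in these data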;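 further: 0% = DAX-1 transfected cells with DMSO and 100% = cells without DAX-1 with DMSO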
LXRb hcDAF ctr = LXR agonists, Gal4 luciferase reporter, confirmation, counter-screen for hcDAF-12 agonist project, cell-based, luminescence, HEK293, H. contortus campaign; shares compounds with hcDAF-12 act; HEK293 Gal4-LXR tk-luc reporter, 24 h; normalized: DMSO 0%, positive control 100%; activation, % at 6.8 µM; AID 743027, 2013; 3,400 tested, under 10 active;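 active means mean percent activation of the reporter above a cutoff set as the average over tested compounds plus their standard deviation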
hcDAF12 conf = H. contortus DAF-12 receptor agonists, confirmation, cell-based, luminescence, HEK293, lit1-tk-luc, triplicate; shares compounds with hcDAF-12 act; HEK293 hcDAF-12 lit1-tk-luc reporter; % of Δ7-dafachronic acid response; activation, % at 6.8 µM; 3,400 tested, 61% active;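 active means mean activation across triplicate tests above the threshold derived from the earlier primary screen, cut at about 5.5% in these data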;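 further: 0% = DMSO only wells and 100% = 3 µM Δ7-dafachronic acid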
hgDAF12 ag = H. glycines DAF-12 receptor agonists, confirmation, cell-based, luminescence, HEK293, GAL4-LBD fusion; shares compounds with hgDAF12 agonist; HEK293 GAL4-hgDAF12 luciferase reporter, agonist mode; percent of butyrate response; activation, % at 6.8 µM; 3,300 tested, 80% active;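 active means mean activation over triplicate wells above the hit cutoff derived from the earlier primary screen, cut at about 11% in these data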;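 further: 0% = DMSO low control and 100% = 2 mM sodium butyrate high control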
LXR ag 2 = LXR agonists, Gal4 luciferase reporter, confirmation, counter-screen for hgDAF-12 agonist project, cell-based, luminescence, HEK293, H. glycines campaign; shares compounds with hgDAF12 agonist; 24 h; activation, % at 6.8 µM; 3,300 tested, under 10 active;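 active means mean activation of the triplicate above a set limit carried over from the primary screen, none filed active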
The depositor's hits bear a star; . = not tested or not shown.

SMILES | ssDAF-12 act | DAX1 inh-1 | hgDAF12 agonist | hcDAF-12 act | DAX1 inh-2 | DAX1 conf | SF1 mutant ctr | LXRb hcDAF ctr | hcDAF12 conf | hgDAF12 ag | LXR ag 2
O=C(O)C(=O)/C(=C\c1ccc(Cl)cc1)c1ccc2ccccc2n1 | 2.5* | 7.8* | 14.2* | 14.1* | 2.3 | 9.1* | 4.6* | 0.8 | 11.1* | 0.6 | 0.5
OCCN1CCN(c2cnc(-c3ccsc3)cn2)CC1 | 0.6 | 5.9* | 17.2* | 5.2 | . | 10.0* | 6.2* | . | . | 13.3* | 0.6
CC(OC(=O)Cn1cnc2c1c(=O)n(C)c(=O)n2C)C(=O)NC1(C#N)CCCCC1 (centres undefined) | -1.2 | -0.5 | -0.7 | -1.2 | 0.7 | . | . | . | . | . | .
O=C(NCc1ccccc1)C(c1ccccc1)n1c(-c2ccncc2)nc2ccccc21 (centres undefined) | -0.9 | 0.7 | 0.3 | 1.1 | . | . | . | . | . | . | .
O=c1[nH]c(Cc2ccccc2)nc2c1oc1ccccc12 | -1.5 | -0.3 | -2.4 | -0.7 | -0.1 | . | . | . | . | . | .
Cc1ccc(/C=N/N=C/c2ccc(C)s2)s1 | 0.5 | 5.1* | 17.7* | 9.1* | 2.7 | 18.6* | 7.7* | 1.9 | 8.2* | 21.3* | 0.9
O=C(Nc1ncccc1O)c1cc2ccccc2o1 | 0.8 | 26.9* | 38.6* | 8.6* | 1.2 | 27.4* | 14.0* | 1.3 | 5.1 | 29.2* | 0.7
Nc1c(C(=O)Nc2ccc3c(c2)OCCO3)nnn1Cc1ccc(Br)cc1 | 1.3* | 8.1* | 21.9* | 9.4* | 1.9 | 12.4* | 8.6* | 1.4 | 6.7* | 21.9* | 0.8
CC1(C)CC(=O)c2c(O)cc(OCc3ccc(Br)cc3)cc2O1 | -0.2 | 4.6* | 14.3* | 4.6 | 3.5 | 12.6* | 8.9* | . | . | 9.4 | 0.7
Cc1ccc(/C=C2/CCc3c([nH]c4ccccc34)C2=O)cc1 | 0.8 | 5.3* | 17.6* | 10.1* | 2.8 | 23.7* | 9.1* | 1.8 | 5.8* | 21.6* | 1.3
CC(=O)c1c(O)cc(O)cc1O | -1.4 | 0.9 | -0.7 | -1.3 | 1.9 | . | . | . | . | . | .
O=C(Nc1ccc2oc(-c3ccccc3)nc2c1)c1ccc2c(c1)OCCO2 | -1.7 | -1.8 | -4.7 | -2.0 | -0.6 | . | . | . | . | . | .
COc1ccc(CCc2ccc3ccccc3n2)cc1 | -0.5 | 5.7* | 14.2* | 3.1 | 1.7 | 12.8* | 6.8* | . | . | 11.7* | 0.7
CC(C)c1cc(C(C)C)c(S(=O)(=O)NCC(=O)N2CCN(c3ncccn3)CC2)c(C(C)C)c1 | -0.7 | -0.8 | 2.6 | -2.1 | . | . | . | . | . | . | .
Cc1cccc(-c2noc(-c3ccc4c(c3)OCO4)n2)c1 | -0.2 | 4.8* | 13.3* | 3.5 | -0.6 | 12.8* | 5.0* | . | . | 14.1* | 1.2
N#CCCN(C(=O)CSc1n[nH]c(=O)[nH]c1=O)c1ccccc1 | -0.8 | -1.6 | 0.6 | -0.8 | -1.1 | . | . | . | . | . | .
CC(=O)Nc1ccc(Sc2ccccc2C(=O)O)cn1 | -1.6 | 0.0 | -0.5 | -1.1 | 0.5 | . | . | . | . | . | .
CCN(C[C@H]1N[C@@](Cc2ccccc2)(C(=O)OC)[C@H]2C(=O)N(C)C(=O)[C@@H]12)C(=O)c1ccc(F)cc1 | -0.9 | 2.0 | -1.6 | -0.5 | 0.3 | . | . | . | . | . | .
CN(Cc1ccccc1)C(=O)OCc1cn(Cc2ccc(Cl)cc2)nn1 | -1.4 | -1.0 | -0.3 | -2.2 | . | . | . | . | . | . | .
CCCC[C@@H]1C(=O)N2N=Cc3cc4ccccc4cc3[C@H]2N2N=Cc3cc4ccccc4cc3[C@@H]12 | -0.5 | -3.3 | -6.2 | 5.0 | . | . | . | . | . | . | .
CCOc1ccc(/C=N/Nc2ccccn2)cc1 | 0.7 | 5.8* | 17.4* | 6.0* | 1.0 | 18.1* | 10.1* | . | . | 19.1* | 1.2
COc1ccc(/C=C/c2cc(O)cc(OC3OC(CO)C(O)C(O)C3O)c2)cc1 (centres undefined) | -0.4 | 8.8* | 16.6* | 6.9* | 0.0 | 15.8* | 8.2* | 1.8 | 7.8* | 10.7* | 0.8
O=C(COC(=O)/C=C/c1ccc([N+](=O)[O-])cc1)Nc1ccc(F)cc1 | -1.1 | -1.3 | 0.9 | 0.4 | -0.1 | . | . | . | . | . | .
CCC(=O)N1CCN(c2ccc(-n3c(=O)ccc4cnc5ccc(-c6cnc7ccccc7c6)cc5c43)cc2C(F)(F)F)CC1 | -2.1 | -0.9 | 8.5 | -5.1 | . | . | . | . | . | . | .
O=C(O)CCNC(=O)OCC1c2ccccc2-c2ccccc21 | -0.2 | -0.5 | 0.5 | 2.2 | 0.6 | . | . | . | . | . | .
Cc1ccc(C)c(NC(=O)c2ccc3ccccc3n2)c1 | 2.6* | 5.0* | 10.9* | 16.5* | 0.5 | 14.6* | 10.0* | 2.0 | 22.1* | . | .
COc1ccc(CNC(=O)c2ccc(C(C)C)cc2)cc1 | -0.5 | 6.8* | 17.5* | 3.6 | 1.6 | 7.6* | 5.7* | . | . | 15.4* | 0.6
c1ccc2c(c1)NCCS2 | -0.7 | 1.1 | 1.9 | 3.4 | 0.9 | . | . | . | . | . | .
CN(CCC#N)c1ccc(/C=C(\C#N)c2ccccn2)cc1 | 2.1* | 5.7* | 23.0* | 16.9* | -3.0 | 11.9* | 2.5 | 1.4 | 5.2 | 14.8* | 0.9
